From PubChem BioAssay
An excerpt weighted towards active compounds, which were near 6.5% of everything screened.
LASV entry inh = qHTS for Inhibitors of binding or entry into cells for Lassa Virus. Lassa virus pseudotype entry inhibition, cell reporter. Potency, µM (doses to about 37.9 µM), for inactives: at the top dose activity change, negative = inhibition, usual class: inhibitors. actives 1.2% (n = 300,000). AID 540256, 2011; calls by dose curve; tested in HEK293 cells; note: potency is the fitted concentration of half-maximal effect; nearly all actives have a fitted effect of over 50% in size
HCMV antiviral = qHTS Assay for inhibitors of the human cytomegalovirus (HCMV). HFF cells, HCMV-luciferase reporter, 72 h; active compounds read low. activity change, negative = inhibition, % at 57.5 µM. actives 4.5% (n = 410,000). AID 1259415, 2018; in the data active = activity change below about -60%; inconclusive = no clear call, values can overlap the other calls; inactive = above about -39%
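Steps: HFFs plated, 16 h 37C; compounds added; HCMV-luciferase added to MOI 1 PFU/cell; 72 h 37C; OneGlo reagent, 5 min room temperature; luminescence read, normalized to controls.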
Marburg entry inh = qHTS for inhibitors of binding or entry into cells for Marburg Virus; AID 540276, 2011; Potency, µM (doses to about 37.8 µM), for inactives: top-dose activity change, negative = inhibition, actives largely listed as inhibitors; Marburg virus pseudotyped entry inhibition, cell reporter; actives 1.8% (n = 300,000); calls by dose curve; tested in HEK293 cells; note: potency is the fitted concentration of half-maximal effect
FMDV inh = High Throughput Screening for Foot and Mouth Disease Virus Antivirals; actives 1.2% (n = 410,000); FMDV antiviral cell-based qHTS; Potency, µM (series often up to 57.9 µM), inactives show at the top dose activity change, negative = inhibition, most hits filed as inhibitors; AID 1159524, 2015; calls by dose curve; tested in HEK293T cells; note: read-out not given here; potency is the fitted concentration of half-maximal effect; nearly all actives have a fitted effect of over 45% in size
Vaccinia mCherry = qHTS for Stage-Specific Inhibitors of Vaccinia Orthopoxvirus: mCherry Reporter Primary qHTS | Potency, µM (highest dose often 36.5 µM), inactives show top-dose activity change, negative = inhibition, actives largely listed as inhibitors | actives 0.63% (n = 310,000) | Vaccinia virus mCherry reporter infection, fluorescence; calls by dose curve; tested in A549 cells; note: potency is the fitted concentration of half-maximal effect; nearly all actives have a fitted effect of over 35% in size
VACV Venus inh = qHTS for Stage-Specific Inhibitors of Vaccinia Orthopoxvirus: Venus Reporter Primary qHTS; Vaccinia virus Venus reporter expression, fluorescence; Potency, µM (doses to about 36.5 µM), inactives show top-dose activity change, negative = inhibition, hits mostly inhibitors; actives 0.46% (n = 330,000); calls by dose curve; tested in A549 cells; note: potency is the fitted concentration of half-maximal effect; nearly all actives have a fitted effect of over 30% in size
* hit, by the source's call; i = inactive; ? = inconclusive; . = no result given; [ ] = remark or other dose. % is set by controls: 0 for no effect and ±100 for the full control effect.

SMILES | LASV entry inh | HCMV antiviral | Marburg entry inh | FMDV inh | Vaccinia mCherry | VACV Venus inh
O=C(Nc1ccccc1F)c1nc[nH]c1C(=O)NCc1ccccc1 | . | -9.1 | . | 0.0% | i | ?
CC(Cl)C(=O)c1c[nH]c2ccccc12 (centres undefined) | -9.9% | -66.7* | -3.8%[46.1 µM] | -12.0% | -26.8% | -13.9%
C=CCOC(=O)C(C(C)=O)[C@@H](NC(=O)OC)c1ccc(Cl)cc1 (some centres undefined) | . | . | -10.3%[14.2 µM] | . | . | .
CCOC(=O)c1cccn1C1C(=O)N(Cc2ccc(OC)cc2)c2ccc(F)cc21 (centres undefined) | . | -9.8 | . | . | . | .
Cc1ccc(OC[C@H](O)[C@H](C)NC(C)C)c2c1CCC2 | . | 13.7 | 15.8µM* | -27.6% | -15.7% | -26.6%
Cn1nccc1C(=O)NCc1ccc2c(c1)CCN2C(=O)c1ccc(F)cc1 | ? | -1.1 | . | -14.2% | i | -16.5%
N#C/C(=C\c1cccc([N+](=O)[O-])c1)c1nnc2n1CCCCC2 | -9.8% | -69.5* | ? | -14.6% | -13.0% | -13.3%
O=C(NCc1nc2ccccc2[nH]1)C1=C[C@H](C2CCCCC2)C[C@H](OCc2ccc(CO)cc2)O1 | . | -70.2* | . | -46.4% | -3.6% | ?
CC(C)C(=O)N[C@H]1CCCN1C(=O)C=Cc1ccccc1 | ? | . | -22.4%[14.2 µM] | . | . | .
O=C(NCc1cccnc1)c1cc(Sc2ccc(F)cc2F)nc2ccccc12 | ? | -64.3* | 11.2µM* | ? | -19.2% | -24.4%
C[C@@H](CN(C)C)CN1c2ccccc2CCc2ccccc21 | . | . | 13µM* | . | . | .
O=C(NC(=S)Nc1ccccc1N1CCOCC1)c1ccc(Br)cc1 | . | -65.6* | . | 0.3% | . | .
OCc1ccccc1SSc1ccccc1CO | ? | -98.3* | -28.4%[46.1 µM] | -24.7% | i[7.34 µM] | -2.5%[7.34 µM]
COc1ccccc1C(=O)N1c2ccccc2Sc2ccccc21 | ? | -72.7* | ? | -12.1% | ? | -28.5%
Cc1cccc2c1-c1sc(C(=O)NCCCN3CCN(c4cccc(Cl)c4)CC3)cc1CO2 | ? | -74.5* | ? | -32.1% | -10.9% | -15.8%
COc1ccc(C(=O)C2CCCN(Cc3cccn3-c3ccc(Cl)cn3)C2)c(OC)c1 (centres undefined) | ? | ? | ? | 20µM* | -16.4% | -27.9%
CC(NC(=O)/C(C#N)=C/c1ccc(Cl)c([N+](=O)[O-])c1)c1ccccc1 (centres undefined) | ? | -99.5* | ? | 31.6µM* | . | .
CCN(CC)S(=O)(=O)c1ccc(NC(=O)c2ccc(OCC3CCCO3)cc2)cc1 (centres undefined) | . | -89.9* | . | 28.2µM* | . | .
Cc1ccc(N2CCN(C(=O)C3CCCN(c4ncnc5c4nc4n5CCCCC4)C3)CC2)c(C)c1 (centres undefined) | . | 21.1 | . | ? | . | .
CC(C)OC(=O)[C@H](C)NC(=O)N1CCc2nc(-c3ccccc3)c3c(c2C1)CO[C@@H](C)C3 | . | . | -2.4%[14.2 µM] | . | . | .
CC(CNC(=O)C1CCN(S(=O)(=O)c2ccc3c(ccn3C)c2)CC1)c1ccccc1 (centres undefined) | -8.8%[46.1 µM] | -2.6 | . | -2.9% | -13.7% | -2.8%
C#CC(C)(CC)NC(=O)Cn1nnc(-c2ccc(OCc3ccccc3F)cc2)n1 (centres undefined) | -24.6%[46.1 µM] | -14.5 | ? | -19.2% | ? | 11.2µM*
COc1ccc(Cl)cc1NC(=O)NCCCl | 7.8% | -27.6 | 4.6% | 6.3% | . | 10µM*
COc1ccc(CCCc2nnc(SCC(=O)Nc3ccc(Cl)cc3)o2)cc1 | 0.8%[46.1 µM] | -13.6 | ? | ? | -14.0% | -11.0%
CN(C)CCn1c(SCc2ccccc2C#N)nc2c(sc3ccccc32)c1=O | . | -67.3* | . | -11.0% | . | .
SMILES | LASV entry inh | HCMV antiviral | Marburg entry inh | FMDV inh | Vaccinia mCherry | VACV Venus inh
Cc1nc2c(ccc3nc(NC(=O)C(c4ccccc4)c4ccccc4)sc32)s1 | 7.1% | 0.8 | -5.5% | 12.6µM* | ? | ?
Cc1ccc(S(=O)(=O)N2C3CCCCC3O[C@H]2CC(=O)c2cccc3ccccc23)cc1 (some centres undefined) | . | 11.9 | . | -1.2% | -0.2% | -18.3%
CN(CCNC(=O)c1ccc(/C=N\O)nc1)Cc1ccccc1 | . | . | 9.3% | . | . | .
COC(=O)[C@H](CC(C)C)NC(=O)CC[C@H]1O[C@@H](n2ccc(=O)[nH]c2=O)[C@H](O)[C@@H]1O | . | 3.1 | . | -25.3% | 3.6% | 0.4%
O=C(CSc1ncccn1)NC1CCS(=O)(=O)C1 (centres undefined) | . | -7.7 | . | -11.3% | . | .
Cc1ccc(CNC(=O)CCS(=O)(=O)c2ccc3c(c2)NC(=O)C(C)S3)cc1 (centres undefined) | . | -27.8 | . | ? | . | .
COCCNC(=O)Cn1nc(-c2ccc(C)cc2)ccc1=O | 3.1% | . | 16.3% | -9.6% | i | -9.1%
O=C(Nc1ccc(N2CCN(C(=O)c3ccccc3)CC2)cc1)c1ccc(Br)o1 | -27.5% | -25.1 | ? | 0.0% | . | -29.3%
COc1ccc(-c2ccc(C(C)=O)cc2)cc1[C@H]1[C@H]2C=CC[C@@H](C)[C@@H]2C(=O)N1Cc1ccccc1 | . | -90.0* | . | 8.9% | ? | ?
CC(C(C(=O)N1CCCCC1)N1CCCCC1)N1CCCCC1 (centres undefined) | -1.9%[46.1 µM] | -13.8 | 1.6%[46.1 µM] | -10.2% | -14.2% | 5.3%
CCc1nc2c(OCc3ccc(F)cc3)cccn2c1N(C)C(=O)c1ccco1 | . | 15.7 | . | -21.0% | 31.2% | -7.0%
CCC1=Nc2cc(C(=O)NCCCOC)ccc2Sc2ccc(Br)cc21 | ? | -87.4* | ? | -3.7% | ? | ?
CC[C@@H]1C=C(C)C[C@H](C)C[C@H](OC)[C@H]2O[C@@](O)(C(=O)C(=O)N3CCCC[C@H]3C(=O)O[C@H](/C(C)=C/[C@@H]3CC[C@@H](O)[C@H](OC)C3)[C@H](C)[C@@H](O)CC1=O)[C@H](C)C[C@@H]2OC | ? | . | 6.51µM* | . | . | .
O=C(c1ccc(S(=O)(=O)Cc2ccccc2Cl)c([N+](=O)[O-])c1)N1CCN(c2ccccn2)CC1 | -3.8% | -97.2* | ? | 15.8µM* | ? | -21.2%
COc1cc(OC)c(/C=C/c2ccncn2)c(OC)c1 | . | . | . | . | -4.4% | -8.0%
Cc1ccc(/C=N/Nc2ncc(Cl)cc2Cl)s1 | ? | -63.7* | ? | -17.5% | -24.3% | -29.8%
CC(C)c1onc(C(=O)N2CCN(C(c3ccccc3)c3ccccc3)CC2)c1[N+](=O)[O-] | 7.9% | -97.6* | -2.2% | -19.1% | . | .
O=c1ccn([C@@H]2O[C@H](COS(=O)(=O)O)[C@@H](O)[C@H]2O)c(=O)[nH]1 | . | -61.8* | . | 0.0% | i | -15.1%
